Data published in PubChem BioAssay.
Active and inactive are the calls of the source.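 The calls were made as follows, unless noted: active = compound raising the membrane signal above positive-control mean plus 3 SD in both repeats, and a primary screen hit; inactive = the rest.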

Target: Short transient receptor potential channel 6 (Mus musculus) (UniProt Q61143)
Experiment: activation of mouse TRPC6 channel, confirmation, selectivity assay for TRPC4 activator project, cell-based, HEK293, membrane potential dye, duplicate (AID 434950;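 active = membrane potential signal rise above negative control mean plus 3 SD in both duplicates, also active in the earlier TRPC4 screen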)
Settings: HEK293 TRPC6, membrane potential fluorescence, at 10 µM

Sequence of Short transient receptor potential channel 6 (Mus musculus) (Q61143 whole entry, looked up): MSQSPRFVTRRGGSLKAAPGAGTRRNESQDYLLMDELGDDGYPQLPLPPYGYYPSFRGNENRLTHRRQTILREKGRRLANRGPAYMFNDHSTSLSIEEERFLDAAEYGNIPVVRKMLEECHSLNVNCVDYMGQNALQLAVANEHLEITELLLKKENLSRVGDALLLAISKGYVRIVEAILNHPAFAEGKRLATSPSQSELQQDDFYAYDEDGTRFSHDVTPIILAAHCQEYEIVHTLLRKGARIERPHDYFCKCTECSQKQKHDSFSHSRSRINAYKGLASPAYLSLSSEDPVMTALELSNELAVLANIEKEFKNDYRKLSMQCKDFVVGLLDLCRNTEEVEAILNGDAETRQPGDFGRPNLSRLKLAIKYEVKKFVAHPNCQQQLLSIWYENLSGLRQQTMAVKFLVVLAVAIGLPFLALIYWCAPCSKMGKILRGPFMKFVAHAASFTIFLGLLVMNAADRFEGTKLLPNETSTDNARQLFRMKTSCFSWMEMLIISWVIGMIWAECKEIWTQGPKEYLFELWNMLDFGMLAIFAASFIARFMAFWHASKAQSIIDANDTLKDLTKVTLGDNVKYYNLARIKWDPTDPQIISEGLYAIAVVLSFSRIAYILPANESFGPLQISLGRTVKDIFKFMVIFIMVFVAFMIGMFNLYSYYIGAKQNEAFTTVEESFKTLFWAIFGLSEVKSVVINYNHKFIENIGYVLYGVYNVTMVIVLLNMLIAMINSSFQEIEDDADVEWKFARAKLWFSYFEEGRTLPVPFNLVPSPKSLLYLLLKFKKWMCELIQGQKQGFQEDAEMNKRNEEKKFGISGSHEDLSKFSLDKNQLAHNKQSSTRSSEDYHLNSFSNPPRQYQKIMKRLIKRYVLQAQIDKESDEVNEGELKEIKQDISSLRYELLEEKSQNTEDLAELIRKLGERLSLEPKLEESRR

outcome, inactive:
O=C(Nc1ccc([N+](=O)[O-])cn1)C1CCCCC1
O=c1[nH][nH]c(-c2ccccc2)c1C=Nc1ccc(F)cc1F
COc1ccccc1C1/C(=C(\O)c2ccc3c(c2)OCCO3)C(=O)C(=O)N1Cc1cccnc1 (stereo unspecified)
CCN(CC)CCSc1nnc2c3ccccc3n(Cc3ccccc3)c2n1
CCCn1c(SCC(=O)N2c3ccccc3Sc3ccccc32)nc2c1c(=O)n(C)c(=O)n2C

Target: Short transient receptor potential channel 6 (Mus musculus) (UniProt Q61143)
Experiment: TRPC6 potentiation by TRPC4 potentiator hits, confirmation, selectivity assay for TRPC4 potentiator project, HEK293 cells, membrane potential dye, duplicate (AID 434952)
Settings: HEK293 TRPC6, membrane potential dye fluorescence, at 10 µM, maximal acetylcholine added after compound

outcome, inactive:
COc1cc(/C=C2\C(=N)N3N=C(S(C)(=O)=O)SC3=NC2=O)ccc1OC(=O)c1cccs1
c1ccc(CN2CCN(c3nc4ccccc4s3)CC2)cc1
COc1ccccc1N(C(=O)c1snc(C(N)=O)c1N)C(C(=O)NCc1ccccc1)c1ccc(O)cc1 (stereo unspecified)
Cc1ccc(SC(CC(=O)c2ccc(C(C)(C)C)cc2)C(=O)O)cc1 (stereo unspecified)
COc1ccc(C2CC(=O)c3cnc(N4CCN(Cc5ccccc5)CC4)nc3C2)cc1 (stereo unspecified)
CC(=O)Nc1ccc(S(=O)(=O)N2CCN(CCCOc3cc(C)ccc3C)CC2)cc1
COc1cc(/C=C/C(=O)OCC(=O)Nc2c(C)n(C)n(-c3ccccc3)c2=O)ccc1OCC#N
Cc1cc2oc(C(=O)N(Cc3ccco3)C3CCS(=O)(=O)C3)cc(=O)c2cc1Cl (stereo unspecified)
CCOCCCn1cnc2c(c1=O)c1nc3ccccc3nc1n2-c1ccc(C)cc1
O=C(c1ccccc1F)N1CCN(c2ccc([N+](=O)[O-])cc2-n2cccc2)CC1
CN(CC(=O)Nc1ccc(F)cc1)C(=O)COC(=O)c1ccccc1
